# HCMV inh: qHTS Assay for inhibitors of the human cytomegalovirus (HCMV) | HFF cells, HCMV-luciferase reporter, 72 h; stronger effect = lower value | activity change, negative = inhibition, % at 57.5 µM | 410,000 tested, 4.5% active | AID 1259415, 2018; in the data active means activity change below about -60%; inconclusive means no clear call, values can overlap the other calls; inactive means above about -39%; further: on the % scale 0 is the no-effect control and ±100 the full control effect
#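 Human foreskin fibroblasts infected with luciferase-reporter HCMV at MOI 1 PFU/cell, compounds at two doses. Luciferase measured 72 h post infection; normalized to buffer-only basal and Salinomycin (10uM) controls.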
# HCV inhibitor: qHTS Assay for Inhibitors of Hepatitis C Virus (HCV) | Huh7.5.1 HCVcc-Cre infection, luciferase reporter, 44 h | Potency, µM (highest dose often 41.8 µM), for the others: at the highest dose activity change, negative = inhibition, actives largely listed as inhibitors | 340,000 tested, 3.4% active | AID 651820, 2012; further: potency means the concentration at half of the fitted maximal effect; on the % scale 0 is the no-effect control and ±100 the full control effect
#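 Whole-lifecycle infectious HCVcc-Cre system; cells 1,000/well, compound then virus (~0.5 moi) added 4 h after plating, 44 h culture. Luciferase read 15 sec following 15 min substrate incubation, room temp.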
# Pf growth 48h: Primary qHTS for delayed death inhibitors of the malarial parasite plastid, 48 hour incubation | P. falciparum luciferase growth in erythrocytes, 48 h | Potency, µM (doses to about 28.7 µM), inactives show at the top dose activity change, negative = inhibition, actives largely listed as inhibitors | 310,000 tested, 5.9% active; further: potency means the concentration at half of the fitted maximal effect; on the % scale 0 is the no-effect control and ±100 the full control effect
#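 Parasite viability was followed by luminescence of a genomically integrated firefly luciferase. Cultures held 0.1% parasitemia at 2% hematocrit (final), incubated under 5% CO2 at 37 C.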
# Pf growth 96h: Primary qHTS for delayed death inhibitors of the malarial parasite plastid, 96 hour incubation; Potency, µM (doses to about 28.7 µM), inactives show at the top dose activity change, negative = inhibition, usual class: inhibitors; AID 504834, 2011; P. falciparum luciferase reporter growth, 96 h; 320,000 tested, 6.9% active; further: potency means the concentration at half of the fitted maximal effect; on the % scale 0 is the no-effect control and ±100 the full control effect
#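 Parasite growth measured via integrated firefly luciferase reporter in P. falciparum. Infected erythrocytes at 2% hematocrit, 0.05% parasitemia final were treated 96 hours at 37 C under 5% CO2, and luminescence was read.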
# Cycloheximide cs: Cycloheximide Counterscreen for Small Molecule Inhibitors of Shiga Toxin; cell reporter, cycloheximide protein synthesis inhibition counterscreen; max response, %; 300,000 tested, 12% active; in the data active means max response mostly above about 13%, no sharp cut-off; inactive means mostly below about 14%; further: read at 38.3 µM for the half of the compounds with a filed dose; 0% is about no effect
# Shiga inhibitor: A qHTS for Small Molecule Inhibitors of Shiga Toxin; inhibition, % at 38.7 µM; Vero cells, Shiga toxin protein synthesis inhibition reporter; 290,000 tested, 9.2% active; in the data active means inhibition mostly above about 28%, no sharp cut-off; inactive means mostly below about 43%; further: 0% is about no effect
# * hit, by the source's call; i = inactive; ? = inconclusive; . = no result given; [ ] = remark or other dose. Only some compounds are listed: those with a hit (about 21% of all), similar ones and a draw of the others. Unless noted, the call rests on the fitted dose curve; in most records, active means well fitted inhibition curve with a large enough effect; inconclusive means small, poorly fitted or top-dose-only effect, or another doubt; inactive means no such curve, though single readings can be large or run the other way.
SMILES,HCMV inh,HCV inhibitor,Pf growth 48h,Pf growth 96h,Cycloheximide cs,Shiga inhibitor
Cc1ccccc1-c1nnc(-c2cccs2)o1,62,25%,78%,-28%,58*,85*
COCCNC(=O)c1sc2nc(-c3ccccc3)cn2c1C,-15,5%,56%,52%,29*,70*
CCOC(=O)c1c(CSC(=N)N)n(-c2ccc(Br)cc2)c2cc(Br)c(OC(C)=O)cc12,-38,?,1.9µM*,?,-7,-22
O=C(N/C=C/c1ccccc1)Nc1ccc(Cl)cc1,13,-22%,98%,88%,74*,198*
Cc1nc2nc(NCc3ccc(Cl)cc3)[nH]n2c(=O)c1Cc1ccccc1,-8,.,.,.,.,.
Cc1cnc(C(=O)Nc2ccc(N3CCCCC3)cc2)cn1,-23,-11%,i,219%,32*,84*
Cc1ccc(O)c(NC(=O)c2cc(-c3cccs3)on2)c1,?,0%,?,14%,21*,79*
O=C(NNC1=C(C(=O)C(F)(F)F)CCC1)c1cccc(Cl)c1,-27,?,8%,.,28*,85*
O=S(=O)(c1cc(C(F)(F)F)ccc1Cl)N1CCCCCC1,-29,6%,0%,?,9,-2
Cc1ccc2oc3c(c(=O)c2c1)C(c1cccc(O)c1)N(CCCN1CCOCC1)C3=O (centres undefined),10,.,.,.,.,.
CCOc1cccc2sc(N3CCN(C(=O)c4ccc5c(c4)CCCC5)CC3)nc12,34,.,.,.,.,.
CC[C@]12CCCN3CCc4c(n(c5ccccc45)[C@@](O)(C(=O)OC)C1)[C@@H]32,-33,-5%,57%,35%,.,.
Cc1ccc(S(=O)(=O)Nc2ccc3c(c2)OCCO3)c(C)c1NS(C)(=O)=O,10,-5%,9%,?,-1,-1
O=C(COc1ccc(Br)cc1Cl)NC1CCN(Cc2ccccc2)CC1,8,11µM*,?,12µM*,-3,-5
COc1ccc(C2CC(=O)c3cnn(-c4nc(C)cc(C)n4)c3C2)cc1 (centres undefined),10,-30%,?,?,-4,-6
Cc1[nH]c2ccc(C(=O)NCCCN3CCN(C)CC3)cc2c1C,17,3%,-14%,12µM*,-4,9
COc1cc2c(c(OC)c1OC)-c1ccc(N(C)CC(OC)OC)c(=O)cc1[C@@H](NC(C)=O)CC2,-87*,22%,.,-24%,-7,14
COc1ccccc1C(=O)Nc1ccc(Br)cc1C,49,-9%,57%,?,29*,63*
CN(C(=O)c1cccc(NC(=O)Cc2ccc(NC(=O)C3CCCN(C(=O)C4CCCC4)C3)cc2)c1)C1CC1 (centres undefined),54,?,.,.,.,.
Cc1cc(C)c2c(N)c(C(=O)NNC(=O)c3ccccc3)sc2n1,29,18%,134%,?,45*,93*
Cc1ccc(C(=O)c2cc([N+](=O)[O-])ccc2N2CCOCC2)cc1C,?,?,-5%,?,-1,-12
Cc1cccc(-c2nc3nc(C)cc(NC(C)c4ccccc4)n3n2)c1 (centres undefined),-15,.,.,.,.,.
CCOC(=O)C1=C(COC(=O)/C=C/c2cccc(F)c2)NC(=O)NC1C (centres undefined),26,14%,.,.,.,.
N#Cc1ccsc1NC(=O)c1ccc(Cl)c([N+](=O)[O-])c1,-27,-3%,17%,?,51*,99*
Cc1noc(/C=C/N(C)C)c1S(=O)(=O)N(C)Cc1ccc(F)cc1,-31,-2%,27%,?,-4,18
SMILES,HCMV inh,HCV inhibitor,Pf growth 48h,Pf growth 96h,Cycloheximide cs,Shiga inhibitor
O=C(CSc1nc2ccccc2[nH]1)Nc1ccccc1F,-100*,10%,.,29%,13,25
CCOC(=O)c1ccc(-c2ccc(/C=N/NC(=O)CN(c3ccccc3Cl)S(C)(=O)=O)o2)cc1,-35,?,-66%,?,14*,5
CC(C)C(=O)N1CCN(c2ccccc2NC(=S)NC(=O)/C=C/c2ccco2)CC1,22,3%,.,.,.,.
COc1ccc(-c2c(C)nn3c(N4CCC5(CC4)OCCO5)cc(C)nc23)cc1OC,1,?,12µM*,-1%,2,-4
COc1ccc(N=C2S/C(=C\c3cc(C)n(C)c3C)C(=O)N2CC(C)C)cc1,31,10µM*,?,?,2,-15
Cc1cccc(N2CCN(C(=O)COc3ccc4ccc(=O)oc4c3)CC2)c1C,?,11µM*,-21%,?,8,-5
Cc1nc(SCc2ccccc2)nc2c1CCC2,-18,2%,88%,70%,58*,85*
COc1ccc(S(=O)(=O)N(C)CC(=O)Nc2ccc3c(c2)OCCO3)cc1,-28,-9%[8.37 µM],-14%,-3%,.,.
Brc1ccc(-c2noc(C3CCCCC3)n2)cc1,-17,3%,252%,0%,14*,34*
COc1cc(C2NC(=O)NC(C)=C2C(=O)OC2CCC(C)CC2)ccc1O (centres undefined),-9,11%,12µM*,2.6µM*,-4,-16
CCCN(CCC)CCCNC(=O)c1sc2nc3n(c(=O)c2c1C)CCC3,-4,.,.,.,.,.
O=C(CN1C2=NCCN2c2ccccc21)N1CCOCC1,12,-7%,12%,16%,-5,-4
O=C(NCCc1ccccc1)O[C@H]1CC[C@@]23CCCN2C(=O)CCC[C@H]3[C@H]1Cc1ccccc1,-3,.,.,.,.,.
Cc1cccc(C2C3=C(Nc4[nH]n(-c5ccccc5)c(=O)c42)c2ccccc2C3=O)c1 (centres undefined),-88*,-7%,?,?,-2,-8
CC(C)[C@H](NC(=O)[C@@H]1Cc2ccccc2CN1C(=O)OC(C)(C)C)C(=O)NCC1CCCO1 (some centres undefined),-6,7%,?,-23%,7,4
CC(=O)c1cccc(OCc2cc(C(=O)N3C[C@@H](C)O[C@@H](C)C3)no2)c1,96,?,19%,?,41*,75*
CCCCOc1ccc(S(=O)(=O)n2nc(C)c(S(=O)(=O)N3CCC(C)CC3)c2C)cc1,-15,.,.,.,.,.
CCC(C)NC(=O)Cn1c(=O)n(Cc2ccc(C(=O)NCc3ccc(C)cc3)cc2)c(=O)c2ccccc21 (centres undefined),-79*,.,.,.,.,.
CN(Cc1ccccc1)C(=O)c1csc([C@@H]2O[C@H](CO)[C@@H](O)[C@H]2O)n1,-9,.,.,.,.,.
Cc1cc(C)c2c(-n3cccc3)c(C(=O)NCCc3ccc(Cl)cc3)sc2n1,-24,.,.,.,.,.
COc1cccc(C(=O)N2CCN(CCc3ccncc3)CC2)c1,-9,.,.,.,.,.

# Assay outcomes from PubChem BioAssay.
